Bioassay records (PubChem)
A selection: hits, their analogues and other compounds. The true share with any hit is near 3.4%.
hcDAF-12 act – H. contortus DAF-12 nuclear receptor activators, primary screen, cell-based, luminescence, HEK293, lit1-tk-luc reporter | 370,000 tested, 1.4% active | HEK293 hcDAF-12 lit1-tk-luc reporter; 0% DMSO, 100% Δ7-dafachronic acid | activation, % at 6.8 µM | AID 652067, 2013;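 active = activation above the mean of all tested compounds plus 3 SD, cut at about 5.5% in these data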;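 also: 100% = response to 3 µM Δ7-dafachronic acid high control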
NF-kB expr up – activators of NF-kB expression in neurons, primary screen, cell-based, HTS; human neuronal cells, NF-kB reporter expression; active compounds read high; fold change at 12.5 µM; 190,000 tested, 1.6% active; AID 1239, 2008; in the data active = fold change above about 3.3
APP 5'UTR act – activators of APP 5'UTR luciferase reporter, primary screen, SH-SY5Y cells. SH-SY5Y APP 5'UTR luciferase reporter, luminescence; zero percent = DMSO vehicle wells. activation, % at 2 µM. 190,000 tested, 1% active;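 active = activation above a set limit, based on mean plus 3 SD of controls, cut at about 140% in these data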
ssDAF12 agonist – S. stercoralis DAF-12 nuclear receptor activators, primary screen, cell-based, luminescence, HEK293, GRIP1 co-expression, lit1-tk-luc; AID 652126, 2013; 370,000 tested, 1% active; Nuclear hormone receptor DAF-12 (Strongyloides stercoralis); HEK293 ssDAF-12/GRIP1 lit1-tk-luc reporter; % of 3 µM dafachronic acid response; activation, % at 6.8 µM;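 active = activation above the mean over all tested compounds plus 3 SD, cut at about 0.9% in these data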;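 also: 0% = DMSO-only wells and 100% = 3 µM delta7-dafachronic acid wells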
hgDAF12 agonist – H. glycines DAF-12 receptor agonists, primary screen, cell-based, luminescence, HEK293, GAL4 fusion, UAS-luciferase; HEK293 GAL4-hgDAF12 UAS-luciferase reporter, agonist luminescence; normalized to butyrate control; 370,000 tested, 1.8% active; activation, % at 6.8 µM; Nuclear hormone receptor DAF-12 (Heterodera glycines), GAL4 fusion; AID 687014, 2013;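 active = activation above a cutoff set at the mean of all screened compounds plus 3 SD, cut at about 10% in these data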;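 also: 0% = DMSO wells and 100% = sodium butyrate wells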
LXR ag – LXR agonists, Gal4 luciferase reporter, confirmation, counter-screen for hcDAF-12 agonist project, cell-based, luminescence, HEK293, H. contortus campaign; shares compounds with hcDAF-12 act; HEK293 Gal4-LXR tk-luc reporter, 24 h; normalized: DMSO 0%, positive control 100%; activation, % at 6.8 µM; 3,400 tested, under 10 active;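 active = mean percent activation of the reporter above a cutoff set as the average over tested compounds plus their standard deviation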
Target sequence (P55055 whole entry, looked up, the tested form may be a part): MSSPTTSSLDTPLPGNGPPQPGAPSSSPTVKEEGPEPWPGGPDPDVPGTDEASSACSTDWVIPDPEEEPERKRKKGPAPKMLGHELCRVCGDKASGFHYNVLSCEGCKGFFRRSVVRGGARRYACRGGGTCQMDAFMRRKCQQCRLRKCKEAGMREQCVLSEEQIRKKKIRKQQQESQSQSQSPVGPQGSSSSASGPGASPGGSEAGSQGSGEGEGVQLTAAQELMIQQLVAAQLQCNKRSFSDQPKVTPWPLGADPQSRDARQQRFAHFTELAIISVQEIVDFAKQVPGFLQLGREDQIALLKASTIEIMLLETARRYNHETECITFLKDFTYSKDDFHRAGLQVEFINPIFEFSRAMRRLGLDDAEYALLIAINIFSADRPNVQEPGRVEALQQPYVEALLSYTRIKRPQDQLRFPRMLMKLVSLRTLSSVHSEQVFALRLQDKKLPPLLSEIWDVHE
hcDAF12 ag – H. contortus DAF-12 receptor agonists, confirmation, cell-based, luminescence, HEK293, lit1-tk-luc, triplicate. shares compounds with hcDAF-12 act. HEK293 hcDAF-12 lit1-tk-luc reporter; % of Δ7-dafachronic acid response. activation, % at 6.8 µM. 3,400 tested, 61% active. AID 743032, 2013;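 active = mean activation across triplicate tests above the threshold derived from the earlier primary screen, cut at about 5.5% in these data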;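 also: 0% = DMSO only wells and 100% = 3 µM Δ7-dafachronic acid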
hgDAF12 conf – H. glycines DAF-12 receptor agonists, confirmation, cell-based, luminescence, HEK293, GAL4-LBD fusion. shares compounds with hgDAF12 agonist. HEK293 GAL4-hgDAF12 luciferase reporter, agonist mode; percent of butyrate response. activation, % at 6.8 µM. 3,300 tested, 80% active;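 active = mean activation over triplicate wells above the hit cutoff derived from the earlier primary screen, cut at about 11% in these data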;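 also: 0% = DMSO low control and 100% = 2 mM sodium butyrate high control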
LXRb DAF12 ctr – LXR agonists, Gal4 luciferase reporter, confirmation, counter-screen for hgDAF-12 agonist project, cell-based, luminescence, HEK293, H. glycines campaign; activation, % at 6.8 µM; shares compounds with hgDAF12 agonist; 24 h; 3,300 tested, under 10 active; AID 743051, 2013;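 active = mean activation of the triplicate above a set limit carried over from the primary screen, none filed active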
* hit, by the source's call; / = no result shown.

SMILES	hcDAF-12 act	NF-kB expr up	APP 5'UTR act	ssDAF12 agonist	hgDAF12 agonist	LXR ag	hcDAF12 ag	hgDAF12 conf	LXRb DAF12 ctr
Cc1ccc2nc(C)/c(=N\O)c(C)nc2c1	10.0*	1.41	195.4*	0.6	14.6*	0.2	4.9	5.2	0.5
O=C1c2ccccc2C(=O)N1CCOc1ccccc1	6.9*	/	10.5	1.2*	13.6*	0.9	8.8*	16.6*	0.5
COc1ccc2c(c1)C[C@@H]1CC(C)(C)CN1S2(=O)=O	-0.8	/	/	-0.7	1.2	/	/	/	/
N#Cc1ccsc1NC(=O)COC(=O)c1ccc(NC(N)=O)cc1	8.0*	1.13	128.1	0.5	16.8*	0.8	5.6*	15.5*	0.6
COc1ccc(-c2nc3cc(C)c(Br)c(C)n3c2CC2CCCCC2)cc1OC	0.5	/	/	0.7	-0.2	/	/	/	/
O=C(Nc1ccc2c(c1)CCC2)c1ccccc1Br	7.2*	1.15	218.9*	0.5	17.9*	1.5	5.3	17.5*	0.8
O=C(CCc1nnc(CCCc2ccccc2)o1)NC(C1CC1)C1CC1	7.3*	5.82*	90.1	0.9	16.3*	0.7	4.2	15.3*	0.6
O=C(C(c1ccccc1)c1ccccc1)N(Cc1ccco1)C1CCS(=O)(=O)C1 (configuration not stated)	-1.9	1.09	2.0	-0.9	-3.5	/	/	/	/
C[C@H]1[C@H](N(Cc2cccs2)Cc2cccs2)CC[C@@]23CCCN2C(=O)CCC[C@@H]13	-1.4	/	/	-2.0	-3.2	/	/	/	/
CCOc1ccc(-n2c(SCC(=O)Nc3cc4oc5ccccc5c4cc3OC)nnc2-c2cccc(Cl)c2)cc1	-0.1	/	/	0.6	3.9	/	/	/	/
CCC(C)c1ccc(OCc2ccc(C(=O)O)o2)cc1 (configuration not stated)	10.3*	/	/	0.8	15.3*	1.4	8.7*	22.1*	1.0
COC(=O)[C@]12C[C@H](CC(=O)NCc3ccccc3)C(=O)N(Cc3ccc(Cl)cc3Cl)C1=C[C@H](COCc1ccccc1)O[C@@H]2C	0.4	/	/	-1.1	-1.0	/	/	/	/
O=C(Nc1ccc2ccccc2c1)c1ccccc1Cl	9.3*	/	/	2.3*	13.6*	1.9	7.7*	22.1*	1.1
C=Cc1ccc(C(=O)N(Cc2ccc(F)cc2)C(C(=O)N(C)C2CCCC2)c2ccc(OC)c(OC)c2)cc1 (configuration not stated)	-2.3	/	/	-1.7	-2.3	/	/	/	/
COc1ccc(-c2nc3ccccn3c2Cl)cc1	15.0*	/	/	3.2*	14.1*	1.7	18.6*	24.0*	1.2
O=C(Nc1ccc(Cl)cn1)c1ccccc1F	6.6*	2.86	182.9*	1.2*	15.1*	1.2	7.8*	17.7*	0.8
COC(=O)[C@]12C[C@H](CC(=O)NCc3ccccc3)C(=O)N(Cc3ccc(Cl)cc3Cl)C1=C[C@H](C(C)(C)C)O[C@@H]2C	-1.6	/	/	-1.3	-3.1	/	/	/	/
COc1ccc(/C(=N/Nc2ncnc3ccccc23)C(=O)O)cc1	11.2*	/	/	1.8*	15.8*	0.5	7.5*	15.6*	0.5
COc1cccc(NC(=O)COc2ccc3c(c2)CCC3)c1	0.0	1.34	-22.1	-0.8	4.5	/	/	/	/
